Mito fusion act – blocks mitochondrial division or promotes mitochondrial fusion. S. cerevisiae fusion-defective mutant growth rescue, CellTiterGlo 48 h. Potency, µM (titrated, usually from 46.1 µM), inactives show at the top dose growth rescue (activation), actives largely listed as activators. 320,000 tested, 0.23% active; also: % of control where 0% means no effect; nearly all actives have a fitted effect of over 45% in size
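Compounds are tested for their ability to restore growth of mitochondrial fusion-defective yeast strains at non-permissive 37C in YPEG medium over 48 hours. Viability is quantified by luciferase luminescence.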
Integrin act MD – activators of alpha7 integrin expression for muscular dystrophy; alpha7betagal myoblasts, beta-gal FDG fluorescence, 48 h; Potency, µM (series often up to 38.3 µM), without a hit: at the highest dose activation, most hits filed as activators; 350,000 tested, 0.064% active;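 also: 100% = response of the positive control SU9516; nearly all actives have a fitted effect of over 60% in size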
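alpha7betagal+/- myoblasts (passage 13, 250/well) treated 48 h at 37C with compounds at 1:260 dilution of DMSO stock. Lysed, then beta-galactosidase activity read as FDG fluorescence (ex 480/em 540) after 30 min, with pre-read for autofluorescence.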
AT treatment – potential ataxia-telangiectasia treatment; F2112 A-T fibroblasts, KAP-1 phosphorylation AlphaLISA; neocarzinostatin DNA damage 30 min before lysis; Potency, µM (top dose mostly 57.5 µM), for the others: top-dose activation, usual class: activators; 320,000 tested, 0.19% active; also: % of control where 0% means no effect; nearly all actives have a fitted effect of over 45% in size
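hTERT-immortalized A-T patient fibroblasts (F2112), 500 cells/well in OPTI-MEM, 1% FBS, got compounds for 60 min, then NCS for 30 min at 37C. Lysates were then assayed for phospho-KAP-1 by AlphaLISA (anti-pKAP1 donor, anti-KAP1 acceptor beads), 6 hr at 25C.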
SW480 rereplic – inducers of DNA re-replication in SW480 colon cancer cells. SW480 DNA re-replication, Hoechst DNA content imaging, 48 h. Potency, µM (doses to about 46.1 µM), inactives show at the highest dose re-replication activation, most hits filed as activators. 340,000 tested, 1.8% active; also: % of control where 0% means no effect; nearly all actives have a fitted effect of over 55% in size
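DNA re-replication was detected as more nuclei of elevated Hoechst intensity after 48 hr exposure to compound (23 nL pinned per well of 250 cells).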
MCF10A rereplic – induces DNA re-replication in MCF 10a normal breast cells. MCF 10A DNA re-replication, Hoechst nuclear intensity, 48 h. 350,000 tested, 2.9% active. AID 624296. Potency, µM (series often up to 46.1 µM), without a hit: at the highest dose activity, positive = re-replication, actives largely listed as activators; also: % of control where 0% means no effect; nearly all actives have a fitted effect of over 50% in size
Numbers without * were called inactive; ? = inconclusive; . = not tested or not shown. In the library only some 4.2% were active in any assay of this set; here they are far more common. Calls follow the shape of the dose curve; as a rule, active = well fitted activation curve with a large enough effect; inconclusive = small, poorly fitted or top-dose-only effect; inactive = no such curve, though single readings can be large or run the other way. Potency is read from the fitted curve at half-maximal effect.

SMILES	Mito fusion act	Integrin act MD	AT treatment	SW480 rereplic	MCF10A rereplic
N#CCSc1nc2c(cc1C#N)CCCCCC2	12%	23%	16%	-5%	?
CCOC(=O)Cc1cnc(NC(=O)CSc2nc3ncnc(N)c3[nH]2)s1	4%	0%	2%	?	0.65µM*
COc1ccc(-c2cc(C(=O)N/N=C/c3ccc(OC)c(COCC(F)(F)C(F)F)c3)c3ccccc3n2)c(OC)c1	3%	-47%	0%	17%	23µM*
CCOC(=O)C1(Cc2cccc(F)c2)CCN(C(=O)COC)CC1	1%	15%	-15%	-6%	18%
O=C(COC(=O)c1cccc(F)c1)Nc1cccc(S(=O)(=O)N2CCCCC2)c1	.	-4%	.	.	.
CN1OC[C@@H]2CN(S(=O)(=O)c3cccc4ccccc34)[C@H](c3ccc(-c4cccnc4)cc3)C[C@@H]21	.	-12%	.	.	.
Cc1ccc(NC(=S)N/N=C2\CC(C)(C)Oc3ccc(O)cc32)cc1	-13%	46%	-2%	-176%	21µM*
CCN(CC)S(=O)(=O)c1cccc(NC(=O)CC2CCCC2)c1	-8%	-6%	2%	-2%	2%
CC(C)(C)OC(=O)N(Cc1ccccc1)Cc1ccccc1OCc1cccc(NC(=O)c2ccccc2)c1	.	-2%	.	0%	?
CCCc1ccc2oc(C(=O)NCCN3CCCC(C(N)=O)C3)c(C)c2c1 (stereo not given)	0%	-63%	13%	21%	24%
CCOC(=O)N(NC(=O)C(O)(C(C)C)C(C)C)c1ccccc1	0%	19%	-7%	-18%	-3%
Cc1ccc(-c2nc(N)sc2-c2ccccc2)cc1C	27%	-20%	-3%	-2%	8.2µM*
CCOc1ccc(Nc2c3ccccc3nc3ccccc23)cc1	11%	-52%	10%	4.6µM*	3.3µM*
COc1ccc(NC(=O)Cn2nnc(-c3ccccc3NC(=O)c3ccco3)n2)cc1	-1%	-30%	3%	?	10µM*
O=C(NC(=S)Nc1ccccc1O)c1ccc(-c2ccc(Cl)cc2)o1	-9%	-35%	4%	14%	16µM*
COc1cc([C@@H]2C[C@H]3CN(c4ccccc4)C(=O)[C@]34CCCN24)cc(OC)c1OC	-1%	-29%	1%	-3%	18µM*
O=C1c2cccc3cccc(c23)C(=O)N1Cc1cccnc1	1%	5%	?	-15%	0%
Cc1cccc(N(CC(=O)NC2CCCCC2)C(=O)c2ccc(C)s2)c1	4%	25%	0%	7.3µM*	?
Cc1ccc(C)c(OCC(=O)O/N=C(\N)c2ccccn2)c1	-1%	1%	-2%	-5%	10µM*
Cc1ccc(CNC(=O)c2cc3c(=O)n4ccccc4nc3n(Cc3ccco3)c2=N)cc1	1%	-5%	7%	16µM*	7.9µM*
Cc1ccc(OCC(=O)Oc2cccc(C)c2)cc1	.	5%	.	-19%	0%
CCCN1C(=O)c2ccc(C(=O)Nc3nccs3)cc2C1=O	2%	-3%	-12%	-3%	0%
O=c1c2ccccc2nc(/C=C/c2cccc(Br)c2)n1CCCO	11µM*	?	0%	?	?
CCN(c1ccc(NC(=O)COC(=O)C2CCN(c3ccc(C(F)(F)F)cn3)CC2)cc1)C(C)C	.	-32%	.	?	9%
COCCOC(=O)C1=C(C)NC(=O)NC1/C=C/c1ccccc1 (stereo not given)	-2%	1%	-2%	-1%	-23%
Cc1cc(C)c(C(=O)/C=C/c2cccs2)c(=O)[nH]1	0%	-49%	-6%	-41%	?
COc1ccc(/C=C(\NC(=O)c2ccc(C)cc2)C(=O)Nc2ccc(C(=O)O)cc2)cc1	2%	11µM*	-6%	-7%	-8%
COc1ccc(C(=O)NNC(=O)c2cccc(S(=O)(=O)N3CCOCC3)c2)cc1	.	1%	18%	2%	0%
COc1ccc(N(CC(=O)NCc2ccc(Cl)cc2)S(=O)(=O)c2ccccc2[N+](=O)[O-])c(OC)c1	-1%	-18%	-3%	?	-13%

Compound activity: PubChem BioAssay, National Center for Advancing Translational Sciences (NCATS)
